# According to ChEMBL document CHEMBL4513216, “Probing the Open Global Health Chemical Diversity Library for Multistage-Active Starting Points for Next-Generation Antimalarials” (ACS Infect Dis, 2020):
# The whole screen tested about 69,000 compounds, of which about 8,600 (12%) showed an effect of 50% or more. The list comes from a sample in which strong results are over-represented; it also holds similar structures and randomly drawn compounds.
# Tested on: Plasmodium berghei
# Assay: Screen against P. berghei liver stage (PbLuc), transformed with Luciferase, at 10uM
# Format: functional, HepG2
# Conditions: tested at 10 uM
row,SMILES,INHIBITION
1,O=C(c1cc(-c2cccs2)cs1)N1CCSCC1,-61.1%
2,CC(C)c1cc(C(=O)NCCN2CCCCC2CO)on1 (configuration not stated),15%
3,Cc1ccc(CN2Cc3nccn3CC(Cn3cccn3)C2)s1 (configuration not stated),45.7%
4,CS(=O)(=O)c1cc(Cl)cnc1C1CCCN(C(=O)C2CCOCC2)C1 (configuration not stated),30.65%
5,CNC(=O)CS(=O)(=O)C1CCN(S(=O)(=O)c2cccc(Cl)c2C)CC1,80%
6,C1CCC(CNC2CCCN(Cc3noc(C4CC4)n3)C2)CC1 (configuration not stated),31.6%
7,c1cnnc(N2CCCC2CNCc2nc(-c3ccsc3)no2)c1 (configuration not stated),27.9%
8,O=C(NCc1cccc(N2CC=CC2)c1)NC1CC1,-37.7%
9,COCCN1CC2(CCCN(C(=O)NCCc3cccs3)C2)CCC1=O (configuration not stated),56.5%
10,O=C(NCCc1ccc(F)cc1)NC1CCCc2c1cnn2CCO (configuration not stated),18.3%
11,Cc1nnc(CNC(C)c2cc(C)c(F)c(C)c2)s1 (configuration not stated),36.2%
12,Cn1cnnc1CCNC(=O)c1cnn(Cc2ccccc2)c1,10.7%
13,CC(N1CCN(C(=O)NCc2cccc(C#N)c2)CC1)C(F)(F)F (configuration not stated),56.7%
14,CC(=O)N1CCN(C(=O)Nc2ccccc2Cl)[C@H]2CS(=O)(=O)C[C@H]21,72%
15,COc1cccc(SCCCn2cnc3c(N)ncnc32)c1,52.1%
16,CNc1nc2c(s1)C(c1cc(Cl)ccc1F)CC(=O)N2 (configuration not stated),35.8%
17,O=C(NCCc1ccn(-c2ccccc2)n1)N1CCC1,26.9%
18,Cc1cccnc1CC(C)Nc1ncc(C)c(N(C)C)n1 (configuration not stated),27.9%
19,COC(=O)Cn1c(=O)[nH]c2cn(-c3ccccc3)c(=O)n21,-4.56%
20,Cc1nnc(CN2CCCC2c2ccc(C(C)(C)C)cc2)o1 (configuration not stated),38.8%
21,O=C(O)c1c(-c2cccnc2)ncc2c1CCN(CC1CCOC1)C2 (configuration not stated),-21.1%
22,O=C1CNc2ncnc(Nc3cnn(Cc4ccccc4F)c3)c2N1,33.5%

row,SMILES,INHIBITION
1,CN(C)C(CNC(=O)c1[nH]nc(C2CC2)c1Br)C1CC1 (configuration not stated),-4.15%
2,Cc1nn(C)c2nc(N(CCOc3ccccc3)CC3CCCO3)sc12 (configuration not stated),85.9%
3,O=C(CCN1CCCC(CO)(CC2CC2)C1)NC1CCCCC1 (configuration not stated),34.5%
4,Cc1cncc(C(=O)N2CCC3(CC2)NC(=O)CC3c2ccccc2)c1 (configuration not stated),-3.88%
5,Cc1noc(C)c1C(=O)N(C)C(C)c1ccncc1 (configuration not stated),17.5%
6,Cc1cc(C(=O)N2CCC3(C2)CN(c2cccnc2)C(=O)CN3C)[nH]n1 (configuration not stated),22.4%
7,COCC(=O)N1CCO[C@]2(CCC[C@H]2COC)C1,62.9%
8,Cc1cc(S(=O)(=O)N2CCC(S(C)(=O)=O)CC2)ccc1F,16.6%
9,CC(=O)N1CCC2(CCN(CC3CCCCC3)C2)CC1,51.9%
10,CN1CCCC1(CCCc1cccnc1)C(=O)NCc1nccn1C (configuration not stated),15.5%
11,COc1cccc([C@H]2CN(C(=O)c3scc4c3CCCC4)C[C@@H]2N)c1,60.1%
12,CC(C)OCc1ncn2c1CN(CCO)CCC2,0.804%
13,O=C(CCc1ccccc1Cl)NS(=O)(=O)c1ccc2c(c1)OCCO2,-19.265%
14,Cc1cc(S(C)(=O)=O)c(C)c(S(=O)(=O)N2CCCC(C)C2)c1 (configuration not stated),63%
15,Cc1ccc(C(=O)NS(=O)(=O)c2cc(F)ccc2F)c(=O)[nH]1,-1.14%
16,CNS(=O)(=O)c1cccc(CNC(=O)c2cnn(C)c2C)c1,11.3%
17,Cn1ccc(NC(=O)Cc2cccc(F)c2)n1,-74.2%
18,O=C1CSCN1CC(=O)N1CCCC1c1nc2ccccc2s1 (configuration not stated),32.3%
19,CC(C)COCC(NC(=O)c1ccncc1)c1ccco1 (configuration not stated),28.8%
20,COc1ccc(C)cc1CN1CCOC(Cn2nc(C)nc2C)C1 (configuration not stated),-10.6%
21,Cc1nc(C)c(CCN2CCC(Oc3ccccc3F)CC2)s1,86.4%
22,Cc1ccc(N2CCC3(CCN(Cc4csc(C)n4)C3=O)C2)nn1 (configuration not stated),47.5%

row,SMILES,INHIBITION
1,Cn1cc(CN2CCC(F)(F)C3(CCN(c4cnccn4)C3)C2)cn1 (configuration not stated),-31.5%
2,CN1CC2(CCN(c3ncnc4c3CCNC4)CC2)OC1=O,49.5%
3,Cc1cc(CN2CCC(CNS(=O)(=O)c3ccc(C)s3)CC2)c(C)o1,49.7%
4,CN(C(=O)c1ccc(C#N)cc1)c1nnc(C2CCOC2)s1 (configuration not stated),-0.585%
5,CCN1CC2(CCC1=O)CCN(C(=O)c1ccc(C)cc1O)CC2,18.6%
6,CN(C)CCOCc1nnc2n1CCN(Cc1ccco1)CC2,16.4%
7,CCc1c(C)sc2ncnc(N3CCN(C4CCOCC4)CC3)c12,4.15%
8,O=C(Cn1cc(-c2ccccc2)ncc1=O)Nc1ccncc1,0.547%
9,CNC(=O)c1ccc(C2CN(C(=O)c3cncs3)CCO2)nc1 (configuration not stated),50%
10,O=C(N1CCOCC1)[C@@]12CCO[C@@H]1CCN(C1CCOCC1)C2,38.5%
11,CC(C)(C)CC(=O)NCC(=O)Nc1ccn(CCCn2ccnc2)n1,23.1%
12,COc1cccc(CCC2CCCCN2)c1 (configuration not stated),36%
13,CCNC(=O)NCc1nn(CCN2CCCC2)c(=O)c2ccccc12,47.7%
14,CC(=O)N(CCc1ccccc1)CC(=O)NC1(C#N)CC1,-3.39%
15,CCc1nc2ccccc2c(=O)n1CC1(O)CCN(C(=O)C2CC2)CC1,18.3%
16,Cn1cc(CN2CCCC23CCN(c2nc4ccccc4s2)CC3)cn1,47%
17,CC(C)N1CC[C@@H]2OC[C@H](C(=O)Nc3cccnc3)C[C@@H]2C1,-25.1%
18,CC(C)(C)c1cc(NC(=O)CN2CCc3cncnc3C2)on1,-9.76%
19,Cc1c[nH]nc1C1CCN(S(=O)(=O)N(C)C)C1 (configuration not stated),-9.32%
20,Cc1ccc(CN2CCC3(CC2)C(c2ccccc2)CC(=O)N3C)o1 (configuration not stated),51.2%
21,NCCn1nc(C2CCN(Cc3ccccc3)C2)c2nccnc21 (configuration not stated),60.5%
22,Cc1nn(C)c2c(N(C)Cc3cccs3)nc(C3CC3)nc12,-17.2%

row,SMILES,INHIBITION
1,Cc1nc(COC(=O)c2cccnc2C)no1,32%
2,CNc1ncc(CN2CCCC2c2[nH]ncc2C(=O)N(C)C)cn1 (configuration not stated),20.2%
3,c1nc(N2CCCC2Cn2cncn2)c2ccsc2n1 (configuration not stated),33%
4,CC(C)c1nccn1-c1cccc(C2CCCN2S(=O)(=O)N(C)C)n1 (configuration not stated),21.9%
5,CC(C)C(=O)Nc1ccc(C(O)Cn2nc(-c3cccs3)oc2=O)cc1 (configuration not stated),8.9%
6,CC(C)CC(NC(=O)c1cccc(F)c1F)C(=O)Nc1cc[nH]n1 (configuration not stated),-36.4%
7,Cn1ccnc1-c1ccc(NCC2COc3ccccc3O2)nn1 (configuration not stated),-9.17%
8,Cc1ccccc1CNc1ccc(S(N)(=O)=O)c(C(F)(F)F)c1,93.4%
9,CN(C)c1cc(C(=O)N2CCN(c3nccs3)CC2)ccn1,-43.9%
10,CC(C)c1nccn1C1CCCN(C(=O)c2ccc3c(c2)COC3)C1 (configuration not stated),-49.5%
11,CC(=O)N(C)Cc1cccc(NC(=O)CCCc2nc(C(C)C)no2)c1,-32.9%
12,Cc1cc(NC(=O)c2nn(C3CCS(=O)(=O)C3)c3c2CCCC3)no1 (configuration not stated),26.7%
13,O=C(c1cnccn1)N1C[C@@H]2OCC(=O)N(CC3CCCCC3)[C@@H]2C1,26.4%
14,Cc1ccccc1CC(C)NCc1c(C)nn(C)c1N1CCOCC1 (configuration not stated),13.5%
15,O=C(C1CCCO1)N1CCC(O)(Cn2ccc3ccncc32)CC1 (configuration not stated),-45.4%
16,CC(C)Cc1noc(CN2CCCN(C(=O)c3cccc(Cl)c3)CC2)n1,68.3%
17,O=C(CCN1CCCC1c1cccc2c1OCCO2)N1CCCCC1 (configuration not stated),40.6%
18,COc1ccc(C(C(=O)O)N(C)CCN2CCOCC2)c(C)c1 (configuration not stated),22.5%
19,Cc1cc(NC2CC3(CCN(Cc4csc(C)n4)C3)C2)ncn1 (configuration not stated),-31.1%
20,O=C1CC(c2ccncc2)C2(CCN(CCO)CC2)N1 (configuration not stated),47.8%
21,N[C@@H](Cc1c[nH]cn1)C(=O)N1CCC(Oc2ccc(Cl)cc2)CC1,43.9%
22,CO[C@H]1CN(C(=O)c2ccc3c(c2)OCO3)[C@@H]2COC[C@H]12,1.48%

row,SMILES,INHIBITION
1,OCCNc1nccc(-c2cn3nccc3nc2C2CCCCC2)n1,39.7%
2,O=C(Nc1ccccc1)c1nn(C2CCS(=O)(=O)C2)c2c1CCCC2 (configuration not stated),66.3%
3,CCC(=O)N1CCN(C(=O)c2cn3ccsc3n2)[C@H]2CS(=O)(=O)C[C@H]21,14.9%
4,CN(C)C(=O)c1cn[nH]c1C1CCCN1Cc1nccn1C (configuration not stated),55.8%
5,CSCCC(=O)N1CCN(CC(C)(C)O)CC1,-94.3%
6,CCOc1cc([C@@H]2N[C@H](c3nccs3)Cc3ccsc32)ccc1OC,25.05%
7,CN1CC(=O)N(c2ccsc2)CC12CCN(C(=O)CC1CCCC1)C2 (configuration not stated),21.8%
8,Cn1ncnc1NCc1ccc(F)cc1,-42.8%
9,Cc1nc(CCNC(=O)C(N)c2c(C)n[nH]c2C)sc1C (configuration not stated),56%
10,Cc1cc(CN(C)C(C(=O)O)c2cccc(C(F)(F)F)c2)on1 (configuration not stated),-21.2%
11,Cc1cccc(C)c1OCCC(=O)N1CCC(c2nncn2C)CC1,55.9%
12,O=C(CCC(=O)Nc1nnc(C2CCCCC2)s1)NCC1CCCO1 (configuration not stated),18.4%
13,COc1ncccc1NC(=O)N1CCC(CNC(C)=O)CC1,7.9%
14,CCn1cnnc1CNC(=O)c1ccc(Cl)cc1F,36.2%
15,CC(C)N1CC2(CCCN(c3ccnc4ccccc34)C2)CCC1=O (configuration not stated),65.1%
16,CN(CC(=O)N1CCC(COc2ccccc2)CC1)c1cnccn1,-16.295%
17,c1csc(NCc2n[nH]c3c2CCN(CC2CC2)C3)n1,41.2%
18,Cn1c(NCc2ccc(C(N)=O)cc2)nc2cc(Cl)ccc21,10.7%
19,Cc1ccc(CN2CCN(C(=O)c3ccc(Br)o3)CC2)cc1,92.8%
